Screening data as filed in PubChem.
BAZ2B block = qHTS Assay for Inhibitors of BAZ2B | Potency, µM (top dose mostly 114 µM), for the others: top-dose activity change, negative = inhibition, most hits filed as inhibitors | AID 504333, 2011 | Bromodomain adjacent to zinc finger domain protein 2B (Homo sapiens), Q9UIF8 | actives 4.4% (n = 360,000) | AlphaScreen BAZ2B-H3K14Ac peptide displacement; note: % is set by controls: 0 for no effect and ±100 for the full control effect; nearly all actives have a fitted effect of over 60% in size
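AlphaScreen displacement: compounds (up to 110uM) incubated 30 min at room temperature with a preformed 50 nM BAZ2B/50 nM biotinylated H3K14Ac peptide complex in PBS pH 7.4 with Tween-20. Donor and acceptor beads at 10 ug/mL final added, 20 min light-protected before reading.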
L3MBTL1 block = qHTS Assay for the Inhibitors of L3MBTL1; AlphaScreen L3MBTL1–H3K9me1 peptide binding; Potency, µM (highest dose often 57.1 µM), inactives show at the highest dose activity, negative = inhibition, hits mostly inhibitors; actives 0.66% (n = 230,000); note: % is set by controls: 0 for no effect and ±100 for the full control effect; nearly all actives have a fitted effect of over 60% in size
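Displacement of a biotinylated histone H3(1-15) peptide monomethylated at Lys9 (75 nM) from L3MBTL1 (50 nM) was measured by AlphaScreen after a 30 min room-temperature compound incubation; cefsulodin titration served as intraplate control.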
Sfp inh = qHTS Assay for Inhibitors of Bacillus subtilis Sfp phosphopantetheinyl transferase (PPTase); 4'-phosphopantetheinyl transferase ffp (Bacillus subtilis), Q9F4F7; Biochemical Sfp PPTase activity, qHTS; Potency, µM, for the others: largest response in the series, negative = inhibition, usual class: inhibitors; actives 3.5% (n = 310,000); AID 1490, 2009;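 note: the enzyme is Sfp with the accession as filed and its product quenches rhodamine fluorescence; 0% = enzyme reaction without inhibitor and -100% = no enzyme wells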
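Compounds were incubated with enzyme (final 15 nM) for 15 min at room temperature before substrate addition started the reaction. Fluorescence at 525 nm excitation, 598 nm emission was recorded immediately and after 30 minutes.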
JMJD2A Tudor = qHTS Assay for Inhibitors of JMJD2A-Tudor Domain | Lysine-specific demethylase 4A (Homo sapiens), O75164 | AlphaScreen JMJD2A-Tudor / H3K4me3 peptide binding | actives 4.4% (n = 390,000) | Potency, µM (titrated, usually from 114 µM), inactives show at the highest dose activity change, negative = inhibition, most hits filed as inhibitors; note: % is set by controls: 0 for no effect and ±100 for the full control effect; nearly all actives have a fitted effect of over 50% in size
HP1b chromo inh = HTS for Inhibitors of HP1-beta Chromodomain Interactions with Methylated Histone Tails | AlphaScreen HP1-beta / biotin-H3K9me3 peptide binding | Potency, µM (titrated, usually from 114 µM), without a hit: at the top dose activity change, negative = inhibition, actives largely listed as inhibitors | actives 0.56% (n = 390,000); note: nearly all actives have a fitted effect of over 70% in size
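Compound inhibition of the preformed complex between 50 nM HP1-beta and 50 nM biotinylated H3K9me3 peptide was read by AlphaScreen. Buffer was PBS pH 7.4 with 0.01% Tween-20. Incubations ran 30 min at room temperature, with 10 ug/mL donor/acceptor beads.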
G9a block = qHTS Assay for Inhibitors of Histone Lysine Methyltransferase G9a; Histone-lysine N-methyltransferase EHMT2 (Homo sapiens), Q96KQ7; actives 8.8% (n = 350,000); AID 504332, 2011; G9a H3K9 monomethylation, AlphaScreen, 2 h; Potency, µM (highest dose often 102 µM), without a hit: at the top dose activity, negative = inhibition, actives largely listed as inhibitors; note: % is set by controls: 0 for no effect and ±100 for the full control effect; nearly all actives have a fitted effect of over 75% in size
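AlphaScreen read-out: biotin-H3K9 peptide (500 nM) methylation by 20 nM enzyme with 20 uM SAM, 2 h at room temperature after 15 min compound preincubation; anti-monomethyl H3K9 antibody plus donor/acceptor beads, 10 min dark.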
Starred values were filed as active, the others as inactive; ? = inconclusive; / = no result given; [ ] = another dose, or the depositor's remark. Rows were chosen to be rich in hits. Some 12% of all compounds tested hit in one or more screens of this group. Calls come from the whole dose curve; as a rule, active = well fitted curve in the direction sought with a large enough effect; inconclusive = small, poorly fitted or top-dose-only effect, or another doubt; inactive = no such curve, though single readings can be large; an effect the other way counts as inactive or inconclusive. Potency is the fitted concentration of half-maximal effect.

SMILES	BAZ2B block	L3MBTL1 block	Sfp inh	JMJD2A Tudor	HP1b chromo inh	G9a block
FC(F)Oc1ccc(-c2csc(NNC3=NCCCCC3)n2)cc1	?	-20%	22µM*	?	?	13µM*
CSc1ccccc1C(=O)N1CCCCC1	-26%	-3%[2.29 µM]	-11%	3%	53%	-20%
CC1Cc2cccc3ccc(=O)n(c23)C1 (stereo not drawn)	/	/	/	-11%	29%	/
N#Cc1cc2ccccc2nc1SCc1ccccn1	27%	14%	-21%	0%	50%	35µM*
CNC(=S)NNC(=O)c1ccccc1Br	0%	1%	-21%	-8%	21%	?
Cc1nc2sc(C(N)=O)c(N)c2c2c1CCCC2	-17%	-2%	79µM*	-2%	40%	?
CCOC(=O)n1cc(-c2cnc(CNC(=O)C(C)(c3ccccc3)c3ccccc3)o2)c2ccccc21	-31%	-8%	0%	?	2%	45µM*
Cc1cc(O)c2c(c1)C(=O)[C@@]13Oc4c5c(c(O)c6c(O)cc(C)cc46)C(=O)C[C@H](O)[C@H]5[C@@H]1[C@@H](O)CC(=O)C3=C2O	/	/	/	16µM*	-20%	/
Cc1ccc(C(=O)OCC(=O)NNC(=O)c2cccs2)c(O)c1	10%	4%	/	-15%	7%	0%
CCCC(=O)Nc1ccc2nc(SCCOc3ccccc3)sc2c1	?	/	/	-9%	47%	6%[59 µM]
CCOc1cc(C(=O)CCC(=O)OCC(=O)Nc2ccc(F)cc2)ccc1O	15%	-1%	/	-11%	22%	-8%
C#CCSc1nnc(-c2ccc([N+](=O)[O-])cc2)o1	-31%	-3%	8%	-23%	7%	50µM*
O=C(CSc1nc(=O)n(Cc2ccncc2)c2c1CCC2)Nc1ccc(F)cc1F	-19%	/	/	-4%	36%	7%[59 µM]
CCCn1c(=O)c2ccccc2n2c(=S)[nH]nc12	-5%	/	79µM*	1.4µM*	27%	3.5µM*
Cc1c(NC(=O)c2cccc3c(Cl)cccc23)cccc1-c1nc2ccccc2o1	-4%	/	/	-9%	59%	33%[59 µM]
C[C@@H](C(=O)Nc1ccc2ccccc2c1)[C@@H]1C[C@@]1(C)[C@@H](NC(=O)Oc1ccc(F)cc1)c1ccccc1	/	/	19%	/	/	/
CC(C(O)c1cc(=O)c(OCc2ccccc2)co1)[N+](=O)[O-] (stereo not drawn)	/	/	/	-14%	24%	/
O=C(NCCCN1CCCCCC1)c1cc2c(=O)oc3ccccc3c2s1	-11%	/	-21%	-24%	9%	79µM*
COc1ccc(/C=C/c2ccc3ccccc3[n+]2C)cc1OC	-38%	/	-23%	?	-5%	35µM*
COc1ccc(N2C(=S)NC3N2C(=S)NC3(C)c2ccccc2)cc1 (stereo not drawn)	?	-3%	?	-23%	12%	28µM*
O=C1OCC(CO)(CO)N=C1NNc1ccccc1Cl	-5%	/	-18%	?	-6%	5.6µM*
COc1ccc(OC)c(C(=O)CSc2nnc(Cc3cccs3)n2C)c1	8%	-5%	45µM*	-6%	38%	-16%[59 µM]
CCCCN1C(=O)C2Cc3c([nH]c4ccccc34)CN2C1=S (stereo not drawn)	/	/	56µM*	-22%	-11%	?
CCOc1ccc(-n2nc3ccc(NC(=O)c4ccc(C)cc4C)cc3n2)cc1	1%	/	/	-18%	27%	-6%[59 µM]
O=C1CCCN1C(=O)CSc1ncnc2sccc12	?	-13%	/	-35%	-8%	?
SMILES	BAZ2B block	L3MBTL1 block	Sfp inh	JMJD2A Tudor	HP1b chromo inh	G9a block
CCOc1ccc2nc(N(CCCN(C)C)C(=O)c3ccc(S(=O)(=O)N4CCCC4)cc3)sc2c1	?	/	-15%	-8%	8%	?
O=S(=O)(Cc1ccco1)Cc1nc(-c2ccc(Cl)cc2)cs1	-2%	9%	25µM*	-25%	-6%	/
Cc1cc2ccccn2c1C(=O)c1ccc([N+](=O)[O-])cc1[N+](=O)[O-]	25µM*	/	-6%	20µM*	40µM*	?
O=C(c1ccc(Cl)cc1)n1nc(-c2ccco2)nc1NCc1cccs1	-4%	/	/	8%	6%	3%[59 µM]
CCOC(=O)N1CCc2c(sc3c2C(=O)NC(c2ccc(N(C)C)cc2)N3)C1 (stereo not drawn)	?	/	/	?	-15%	?
COc1ccc(N2CCN(S(=O)(=O)CCNC(=O)Cc3ccc(OC)c(OC)c3)CC2)cc1	-14%	/	/	-12%	12%[57 µM]	?
O=C(O)Cc1sc(Nc2ccccc2)nc1-c1ccccc1	-24%	/	/	-20%	13%	?
COc1cc(C2Nc3cccc4cccc(c34)N2)ccc1O	?	-8%	45µM*	50µM*	?	8.9µM*
Cc1ccc(SCCN2CCN(CC(C)C)CCC2=O)cc1	3%	/	-7%	-17%	6%	22%[59 µM]
Cc1ccc(CSCC(=O)NCc2ccc(F)cc2)cc1	4%	/	5%	-9%	26%	39%[59 µM]
Cc1ccc(CNC(=O)CCCCCn2c(=O)c3sccc3n(CC(=O)Nc3ccc(C)c(F)c3)c2=O)cc1	27%	/	/	-1%	65%	21%[59 µM]
CC(C)(C)N/N=C/c1c(O)n(-c2ccc(Cl)cn2)c(=O)c2ccccc12	-10%	?	-9%	-17%	-3%	3.2µM*
O=C(NCc1ccccn1)C(=O)C1C(=O)Nc2ccccc21 (stereo not drawn)	79µM*	/	-20%	-4%	32%	50µM*
Cc1c2ccccc2c(CSC(=N)N)c2ccccc12	/	/	45µM*	/	/	/
CN(C)S(=O)(=O)c1ccc(S(=O)(=O)NCCN2CCOCC2)cc1	-4%	6%	-4%	-5%	32%	-11%
CC(C)n1c(NCCc2ccccc2)nc2c1c(=O)n(C)c(=O)n2C	6%	-15%	0%	-19%	29%	13%[59 µM]
